FECH inh: inhibitors of human ferrochelatase | 3.3% of 20,000 active | purified FECH, Ni-mesoporphyrin absorbance 550 nm | AID 1671448 | P22830 | calls only at 10 µM (by protocol);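 active = enzyme reaction rate more than 3 SD below the solvent-only control wells on the same plate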;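 note: lower slope than DMSO wells means FECH inhibition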
Target sequence (P22830 whole entry, looked up): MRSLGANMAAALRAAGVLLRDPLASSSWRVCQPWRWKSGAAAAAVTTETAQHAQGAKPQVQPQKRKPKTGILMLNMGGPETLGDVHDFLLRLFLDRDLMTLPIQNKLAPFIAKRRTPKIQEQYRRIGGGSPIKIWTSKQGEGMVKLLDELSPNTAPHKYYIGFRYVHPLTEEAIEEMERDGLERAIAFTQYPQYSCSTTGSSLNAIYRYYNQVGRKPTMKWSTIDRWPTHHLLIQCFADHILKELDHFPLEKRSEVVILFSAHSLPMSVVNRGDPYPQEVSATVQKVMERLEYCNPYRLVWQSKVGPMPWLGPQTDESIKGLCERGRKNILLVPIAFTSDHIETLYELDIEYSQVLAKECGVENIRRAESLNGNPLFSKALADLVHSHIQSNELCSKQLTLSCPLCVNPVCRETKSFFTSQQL
Calls only; . = inactive; + = active, no number. This is one part of a sample in which hits are shown more often than they occur.

SMILES | FECH inh
COc1ccc(CC(=O)NCCn2c(-c3ccccc3)nc3cccnc32)c(Cl)c1 | .
COc1ccc(OC)c(Nc2c(-c3ccc4c(c3)CCCC4)c(=O)c2=O)c1 | .
Cc1cc(NC(=O)c2cccc(Br)c2)n(-c2ncnc3c2cnn3-c2ccccc2)n1 | .
Cc1ccc(N2C(=O)N(Cc3cc(F)cc(F)c3)c3ccccc3S2(=O)=O)cc1 | +
O=S(=O)(Nc1nc2n(n1)C(c1ccccc1)C=C(c1ccccc1)N2)c1ccc(Cl)cc1 (stereo not drawn) | .
COc1ncc(CN2CC(c3ccccn3)C2)cn1 | .
CC(C)c1nc(C2Cc3ccccc3O2)n(-c2ccccn2)n1 (stereo not drawn) | .
COc1ccccc1CNC(=O)c1[nH]cnc1C(=O)NC1CCCCC1 | +
Cc1cccc(S(=O)(=O)Nc2cnc(N(CC(C)C)CC(C)C)c(C(=O)O)c2)c1 | .
O=c1cc(CN2CCCCC2)nc2nc(NCc3ccc(F)cc3)[nH]n12 | .
CCc1noc(CN(CC)C(=O)c2ccccc2N2CCCC2)n1 | .
Cc1cc(C)n2nc(CN(C(=O)c3ccco3)c3ccc(F)cc3)nc2n1 | +
C=CCNc1nc(Nc2ccc(OCC)cc2)c2cnn(-c3ccccc3)c2n1 | .
Cc1cc(C)n2nc(CN(C(=O)c3cccc(Cl)c3)c3ccccc3)nc2n1 | .
O=C(NCCN1CCCOC1=O)C1CCN(Cc2ccco2)CC1 | .
Cc1ccc(Nc2cc(C)nc3nc(-c4cccnc4)nn23)c(C)c1 | .
Cc1ccc(-c2cc(C(=O)NCc3ccc(S(N)(=O)=O)cc3)no2)cc1 | .
CCCc1cc(=O)n2[nH]c(CNc3cccc(OC)c3)nc2n1 | +
Cc1ccc(C2=CC(c3ccccc3Cl)n3nc(NS(=O)(=O)c4ccc(C)cc4)nc3N2)cc1 (stereo not drawn) | .
O=C(NCc1ccccn1)c1nc[nH]c1C(=O)NCc1ccccc1 | +
Cc1ccc(C(=O)Nc2ccc(Nc3nc(C)cc(N(C)C)n3)cc2)cc1 | .
CCN(CC)S(=O)(=O)N1CCC(C(=O)Nc2ccc3sc(NC(=O)C(C)C)nc3c2)CC1 | .
CCOc1cccc(-c2c(Nc3ccccc3)oc3c2c(=O)n(C)c(=O)n3C)c1 | .
COc1ccc(CNC(=O)C2CCCN2c2nnc(N3CCCC3=O)s2)c(OC)c1 (stereo not drawn) | +
COc1ncccc1-c1ccc(C(=O)C(C)C)s1 | .
SMILES | FECH inh
CC(C)NC(=O)[C@@H]1C[C@H](N)CN1C(=O)CCCc1ccccc1 | .
Cc1ccc(OCC(N)=O)c(-c2ccc(S(C)(=O)=O)cc2)c1 | .
CC(C)c1cc(=O)n2[nH]c(CNc3ccccc3)nc2n1 | +
Cc1ccc(CN2c3ccccc3-c3nc(SCC(=O)Nc4cc(Cl)ccc4C)ncc3S2(=O)=O)cc1 | .
O=c1cc(CNc2ccc(F)cc2)nc2nc(NCc3ccc(F)cc3)[nH]n12 | .
CC1=NN(CC(=O)NCC(=O)Nc2cc(F)ccc2C)CC1 | .
CC(C)(C)c1ccc(CN2C(=O)N(c3cc(F)ccc3F)S(=O)(=O)c3ccccc32)cc1 | .
CCCCN(C)c1nc(SC)nc(-c2ccc(C)cc2)c1C#N | .
O=C(CN1CCN(Cc2ccc(Cl)cc2)S1(=O)=O)Nc1cccc(Cl)c1 | .
CCc1cc(Sc2ccc(N)cc2)n2nc(C)nc2n1 | .
Cc1oc(-c2ccccc2Cl)cc1C(=O)NCCN1CCNC1=O | .
COc1nc2ccccc2cc1-c1ccc(SCC(N)=O)cc1 | .
Cc1cccc(C(=O)Nc2nc3n(n2)C(c2ccc(F)cc2)C=C(c2ccc(Cl)cc2)N3)c1 (stereo not drawn) | .
CCc1ccc2c(c1)-c1ccccc1S(=O)(=O)N2CC(=O)Nc1ccccc1Oc1ccccc1 | .
N[C@@H](C(=O)NCCNc1cccnc1)c1ccccc1 | .
CS(=O)(=O)NCc1nc2cccnc2n1C1CCCC1 | .
COc1ccccc1CNC(=O)c1[nH]cnc1C(=O)NC1CCCc2ccccc21 (stereo not drawn) | +
Cn1nc(-c2nccn2Cc2cccnc2)c2c(Cl)cccc21 | .
CCOc1ccccc1C(=O)Nc1ccccc1SCc1cc(=O)n2c(ncn2C(C)C)n1 | .
CCOC(=O)C1CCC(CNC(=O)Nc2c(C)nc3nc[nH]n3c2=O)CC1 (stereo not drawn) | .
CCc1ccc2c(c1)-c1ccccc1S(=O)(=O)N2CC(=O)NCc1ccncc1 | +
CN(CCO)c1nc(Nc2ccc(F)cc2)c2cnn(-c3ccccc3)c2n1 | .
CCCc1c(C)nc2ncnn2c1Sc1ccc(NC(=O)c2ccccc2OCC)cc1 | +
Cc1cccc(NCc2cc(=O)n3[nH]c(NCc4ccc(F)cc4)nc3n2)c1C | .
Cc1ccc(Nc2nc(N(C)CCO)nc3c2cnn3-c2ccccc2)cc1 | .
SMILES | FECH inh
Cc1cccc(N2C(=O)N(Cc3ccc(C)c(C)c3)c3ccccc3S2(=O)=O)c1 | +
CN(C)Cc1ccccc1CN(C)c1nc(C(C)(C)C)nc2c1cnn2C | .
O=C(NCc1cccc(Cl)c1)c1nc(N2CCOCC2)c2oc3ccccc3c2n1 | .
O=C(NCCc1c[nH]c2ccccc12)c1nc[nH]c1C(=O)NCc1ccccc1 | +
CCc1c(C)nc2ncnn2c1Sc1ccc(NC(=O)c2cc(OC)c(OC)c(OC)c2)cc1 | .
Cc1ccc(S(=O)(=O)NCc2nc3cccnc3n2CC(C)C)c(C)c1 | .
O=c1cc(CNc2ccc(Cl)cc2)nc2nc(NCc3ccccc3)[nH]n12 | +
Cc1cccc(OCC(=O)Nc2ccc(C)c(OCc3cc(=O)n4cccc(C)c4n3)c2)c1 | +
Cc1ccc(C)c(NS(=O)(=O)c2cc(C(=O)N3CCCC3)cs2)c1 | +
Cc1ccc(N2C(=O)CCS2(=O)=O)cc1S(=O)(=O)Nc1ccc(F)cc1 | .
CCc1cc(Sc2ccc(NC(=O)Nc3ccc(C)c(F)c3)cc2)n2nc(C)nc2n1 | .
Cc1ccc(CN2CCCN(CC(=O)Nc3ccc(F)cc3)S2(=O)=O)cc1 | .
CCN(CC)S(=O)(=O)c1ccc2c(c1)nc(CN1CCN(S(=O)(=O)N(C)C)CC1)n2C | .
CCc1cc(CN(C)C(=O)CN2C(=O)c3ccccc3C2=O)on1 | +
COc1ccccc1CNC(=O)c1nc[nH]c1C(=O)N1CCC(C)CC1 | .
Clc1ccccc1CNc1ncnc2oc3c(c12)CCCC3 | +
CCc1ccc(NC(=O)Nc2ccc(Sc3c(CC)c(C)nc4ncnn34)cc2)cc1 | .
O=C1CN(Cc2cccc(Br)c2)S(=O)(=O)c2ccccc2N1Cc1cccc(F)c1 | .
CCCn1c(CNS(=O)(=O)CC)nc2cccnc21 | .
Clc1ccc(Nc2nc(N3CCCCC3)nc3c2cnn3-c2ccccc2)cc1 | .
COCC(C)NC(=O)CN1c2ccc(F)cc2-c2ccccc2S1(=O)=O (stereo not drawn) | .
O=S(=O)(NCCn1c(-c2ccc(F)cc2)nc2cccnc21)c1ccc(Cl)s1 | .
Cc1ccccc1CNS(=O)(=O)c1cc(C(=O)N2CCCC2)cs1 | .
Cc1cc(CN2CC3(CCNCC3)CC2C(=O)O)oc1C (stereo not drawn) | .

Screens: PubChem, Corson Lab, School of Medicine, Indiana University
